These results are taken from PubChem BioAssay.

SMILES strings stand for the structures. Several values for one entry are separate records, joined by “and”; a condition that tells them apart may be missing. Identical values can stand only once. Activity calls are given as the source filed them.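 How the source made its calls, unless noted: active means compounds whose cell count with miR-34 switched on is under 0.7 times the count with it off; inactive means the rest.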

The nature of assay [1]: sensitizers of A549 cells to miR-34 induction, primary screen, imaging, A549 dox-inducible miR-34, nuclei and caspase counts (AID 1347080). The note with it: A549 miR-34 inducible, Hoechst nuclei count, 48 h.
Assay [2] in a line: survival rescue of mitochondrial mutant cells in low glucose, primary screen, MELAS cybrids, Rieske KO mouse fibroblasts, CellTiter-Glo (AID 1508586;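 active means mean z-score across replicates of 1.96 or higher in either the MELAS or the Rieske mutant cell line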;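 further: z relative to plate mean and SD of compound and empty wells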). (In general: Cellular ATP, detected with luciferase, serves as a proxy for viable cell number.)
Where [3] appears, read: stronger effect = lower value, cell number ratio, induced over uninduced.
Setting [4] is: measured here: relative caspase fold change +Dox/-Dox.
[5] abbreviates: measured here: total cells with miR-34 induction, stronger effect = lower value.
[6] abbreviates: measured here: total cells without miR-34 induction.
The mark [7] stands for this setting: MELAS cybrid survival, CellTiter-Glo 48 h, stronger effect = higher value.
Where [8] appears, read: Rieske KO mouse fibroblast survival, CellTiter-Glo 72 h.
Further: test concentration not given here.

In the case of `COc1ccc(C2CC(=O)c3c(O)cc(OC4OC(COC5OC(C)C(O)C(O)C5O)C(O)C(O)C4O)cc3O2)cc1O` (configuration not stated), the fold change was 0.944 (inactive) and 0.996 (inactive) in assay [1] (setting [3]); 0.804 and 0.887 in assay [1] (setting [4]). Moreover, the cell count was 9100 and 9620 in assay [1] (setting [5]); 9630 and 9660 in assay [1] (setting [6]). In addition, the z-score in assay [2] (setting [7]) is -0.317 (inactive) and -0.329 (inactive); in assay [2] (setting [8]), 0.0192 and 0.287.

Take `COCC(=O)NCC=Cc1ccc2ncnc(Nc3ccc(Oc4ccc(C)nc4)c(C)c3)c2c1`: the values for the fold change in assay [1] (setting [3]) and in assay [1] (setting [4]) were 0.862 (inactive) and 1.21, respectively. In addition, the cell count in assay [1] (setting [5]) is 5970; in assay [1] (setting [6]), 6930. For the same compound, the z-score is -0.531 (inactive) in assay [2] (setting [7]) and 1.09 in assay [2] (setting [8]).

With `CC1(C)S[C@@H]2C(NC(=O)C(N)c3ccccc3)C(=O)N2C1C(=O)O` (some centres not stated), the fold change in assay [1] (setting [3]) is 0.917 (inactive); in assay [1] (setting [4]), 0.571. Moreover, the cell count in assay [1] (setting [5]) is 8070; in assay [1] (setting [6]), 8800. Besides, the z-score was -0.241 (inactive) in assay [2] (setting [7]) and -0.225 in assay [2] (setting [8]).

As to `C=C1C(=O)[C@@]23C(O)[C@H]1CCC2[C@]12CO[C@]3(O)C(O)[C@@H]1C(C)(C)CCC2O` (some centres not stated), the fold change is 0.94 (inactive) in assay [1] (setting [3]) and 0.647 in assay [1] (setting [4]). In addition, the cell count came out at 8410 in assay [1] (setting [5]) and 8940 in assay [1] (setting [6]). The z-score is -0.553 (inactive) in assay [2] (setting [7]) and -0.438 in assay [2] (setting [8]).

In the case of `O=C(COc1ccc(C(=O)c2ccccc2)cc1)NC1CCN(Cc2ccccc2)CC1`, the fold change in assay [1] (setting [3]) is 0.922 (inactive); in assay [1] (setting [4]) it was 0.78. For the same compound, the cell count in assay [1] (setting [5]) worked out at 6930; in assay [1] (setting [6]), 7520. The z-score was -0.391 (inactive) in assay [2] (setting [7]) and -0.791 in assay [2] (setting [8]).

Consider `Cn1ncnc1C1c2n[nH]c(=O)c3cc(F)cc(c23)NC1c1ccc(F)cc1` (configuration not stated), for which the fold change was 0.895 (inactive) in assay [1] (setting [3]) and 1.04 in assay [1] (setting [4]). Further, the cell count in assay [1] (setting [5]) was 2740; in assay [1] (setting [6]), 3060. The figures for the z-score in assay [2] (setting [7]) and in assay [2] (setting [8]) were -0.229 (inactive) and -0.124, respectively.

As to `O=C1CC(=O)c2c(Cl)c(Cl)c(Cl)c(Cl)c21`, the fold change in assay [1] (setting [3]) was 1.01 (inactive); in assay [1] (setting [4]), 0.472. Moreover, the values for the cell count in assay [1] (setting [5]) and in assay [1] (setting [6]) were 8430 and 8350, respectively. Besides, the z-score in assay [2] (setting [7]) was -0.354 (inactive); in assay [2] (setting [8]), -0.295.

Take `COc1ccc(CNCc2cccc3ccccc23)cc1`: the figures for the fold change in assay [1] (setting [3]) and in assay [1] (setting [4]) were 0.918 (inactive) and 0.638, respectively. In addition, the cell count in assay [1] (setting [5]) turned out to be 8220; in assay [1] (setting [6]), 8960. The z-score is -0.404 (inactive) in assay [2] (setting [7]) and -0.0397 in assay [2] (setting [8]).

For `CC(C)CC(NC(=O)CNC(=O)c1cc(Cl)ccc1Cl)B(O)O` (configuration not stated), the fold change is 0.948 (inactive) in assay [1] (setting [3]) and 1.44 in assay [1] (setting [4]). Besides, the cell count was 1800 in assay [1] (setting [5]) and 1900 in assay [1] (setting [6]). Besides, the z-score in assay [2] (setting [7]) was -0.0464 (inactive); in assay [2] (setting [8]), -3.37.

Regarding `CCOc1cc(C(CS(C)(=O)=O)N2C(=O)c3cccc(NC(C)=O)c3C2=O)ccc1OC` (configuration not stated), the fold change in assay [1] (setting [3]) is 0.919 (inactive); in assay [1] (setting [4]) it was 0.498. For the same compound, the cell count in assay [1] (setting [5]) was determined as 8660; in assay [1] (setting [6]) it was 9420. Also, the z-score is -0.371 (inactive) in assay [2] (setting [7]) and -0.546 in assay [2] (setting [8]).

In the case of `COc1cc(C2Oc3ccc(C4Oc5cc(O)cc(O)c5C(=O)C4O)cc3OC2CO)ccc1O` (configuration not stated), the fold change in assay [1] (setting [3]) was 0.913 (inactive); in assay [1] (setting [4]), 0.744. The cell count in assay [1] (setting [5]) was 8070; in assay [1] (setting [6]) it was 8840. The z-score is -0.245 (inactive) in assay [2] (setting [7]) and -0.07 in assay [2] (setting [8]).

`CC(O)=C(C#N)C(=O)Nc1ccc(C(F)(F)F)cc1`: the results for the fold change in assay [1] (setting [3]) and in assay [1] (setting [4]) were 0.904 (inactive) and 1.22, respectively. The cell count came out at 7860 in assay [1] (setting [5]) and 8690 in assay [1] (setting [6]). In addition, the z-score is -0.297 (inactive) in assay [2] (setting [7]) and -0.28 in assay [2] (setting [8]).

Take `CC(C)(C)c1cc(C=C(C#N)C(N)=S)cc(C(C)(C)C)c1O`: the fold change in assay [1] (setting [3]) is 0.89 (inactive); in assay [1] (setting [4]), 0.706. Moreover, the cell count amounted to 3790 in assay [1] (setting [5]) and 4260 in assay [1] (setting [6]). The z-score was -0.383 (inactive) in assay [2] (setting [7]) and -0.375 in assay [2] (setting [8]).

Turning to `COC1CC2CCC(C)[C@@](O)(O2)C(=O)C(=O)N2CCCCC2C(=O)OC(C(C)CC2CCC(O)C(OC)C2)CC(=O)C(C)C=C(C)C(O)C(OC)C(=O)C(C)CC(C)C=CC=CC=C1C` (some centres not stated), the fold change in assay [1] (setting [3]) is 0.994 (inactive); in assay [1] (setting [4]), 1.19. The values for the cell count in assay [1] (setting [5]) and in assay [1] (setting [6]) were 4070 and 4090, respectively. Also, the z-score in assay [2] (setting [7]) stood at 0.132; in assay [2] (setting [8]), 2.33.

As to `CCCC(=O)O[C@@]1(C(=O)COC(C)=O)CC[C@H]2[C@@H]3CC(F)C4=CC(=O)C=C[C@]4(C)[C@]3(F)C(O)C[C@@]21C` (some centres not stated), the fold change in assay [1] (setting [3]) was 0.767 (inactive); in assay [1] (setting [4]), 1.77. Further, the cell count in assay [1] (setting [5]) stood at 5160; in assay [1] (setting [6]), 6730. In addition, the z-score in assay [2] (setting [7]) was -0.0529 (inactive); in assay [2] (setting [8]), -0.145.

Consider `O=C(NCC(O)CO)c1ccncc1Nc1ccc(I)cc1F` (configuration not stated), for which the fold change in assay [1] (setting [3]) was 1.05 (inactive); in assay [1] (setting [4]), 0.75. In addition, the cell count was 3270 in assay [1] (setting [5]) and 3120 in assay [1] (setting [6]). Moreover, the figures for the z-score in assay [2] (setting [7]) and in assay [2] (setting [8]) were -0.688 (inactive) and -1.18, respectively.

In the case of `CN(CC1COCCO1)S(=O)(=O)Nc1ccc2ccc3ncc(-c4cnn(C)c4)cc3c(=O)c2c1` (configuration not stated), the fold change is 0.745 (inactive) in assay [1] (setting [3]) and 1.24 in assay [1] (setting [4]). For the same compound, the cell count was determined as 3290 in assay [1] (setting [5]) and 4410 in assay [1] (setting [6]). Moreover, the z-score was 4.55 (active) in assay [2] (setting [7]) and 2.15 in assay [2] (setting [8]).

For `CCC1=CC2CN(C1)Cc1c([nH]c3ccccc13)[C@@](C(=O)OC)(c1cc3c(cc1OC)N(C)[C@@H]1[C@@]34CCN3CC=C[C@@](CC)(C(OC(C)=O)[C@]1(O)C(=O)OC)[C@@H]34)C2` (some centres not stated), the fold change in assay [1] (setting [3]) is 1.11 (inactive); in assay [1] (setting [4]), 0.608. The cell count in assay [1] (setting [5]) came to 1810; in assay [1] (setting [6]) it was 1620. In addition, the z-score is 2.06 (active) in assay [2] (setting [7]) and -0.337 in assay [2] (setting [8]).

Consider `c1ccc(NCc2ccc(CNc3ccccn3)cc2)nc1`, for which the fold change is 0.944 (inactive) in assay [1] (setting [3]) and 0.525 in assay [1] (setting [4]). The cell count in assay [1] (setting [5]) came out at 7360; in assay [1] (setting [6]) it was 7790. For the same compound, the z-score is -0.161 (inactive) in assay [2] (setting [7]) and -0.0229 in assay [2] (setting [8]).

As for `C=C1CCC(O)CC1=CC=C1CCC[C@]2(C)C(C(C)CCCC(C)C)CC[C@@H]12` (some centres not stated), the fold change in assay [1] (setting [3]) is 0.915 (inactive); in assay [1] (setting [4]), 0.845. In addition, the cell count in assay [1] (setting [5]) was 8000; in assay [1] (setting [6]) it was 8740. In addition, the z-score was -0.279 (inactive) in assay [2] (setting [7]) and -0.0631 in assay [2] (setting [8]).

On to `O=C(Nc1ccccc1)Nc1ccc(-c2ccc(C(=O)C3CCCC3C(=O)O)cc2)cc1` (configuration not stated), for which the figures for the fold change in assay [1] (setting [3]) and in assay [1] (setting [4]) were 0.846 (inactive) and 0.729, respectively. Moreover, the values for the cell count in assay [1] (setting [5]) and in assay [1] (setting [6]) were 9210 and 10900, respectively. The z-score in assay [2] (setting [7]) is -0.239 (inactive); in assay [2] (setting [8]), 0.453.

As for `C=CCc1ccc(O)c(-c2cc(CC=C)ccc2O)c1`, the fold change was 0.923 (inactive) in assay [1] (setting [3]) and 0.657 in assay [1] (setting [4]). The results for the cell count in assay [1] (setting [5]) and in assay [1] (setting [6]) were 7490 and 8120, respectively. The z-score in assay [2] (setting [7]) was 0.173 (inactive); in assay [2] (setting [8]), -0.0672.
